The results in this text go back to ChEMBL document CHEMBL4513216, “Probing the Open Global Health Chemical Diversity Library for Multistage-Active Starting Points for Next-Generation Antimalarials” (ACS Infect Dis, 2020).

Structures are written as SMILES. Out of some 69,000 compounds screened, about 8,600 (12%) showed an effect of 50% or more. This is one part of a sample in which strong results are shown more often than they occur.

The test relates to Plasmodium berghei. The test can be described thus: Screen against P. berghei liver stage (PbLuc), transformed with Luciferase, at 10uM. The test is classed as functional, HepG2. The following applies: tested at 10 uM.
With `COCCN1CCOCC2(CCN(c3cnccn3)CC2)C1`, the INHIBITION came to 29.4%.
On to `CCC(CC)NC(=O)c1ccc2nnc(C3CCN(S(C)(=O)=O)C3)n2c1` (stereo not given), for which the INHIBITION came out at -1.26%.
`Cc1ccc(CCCC(=O)N2CCN(C3CCCN(C)C3)CC2)s1` (stereo not given): the INHIBITION is on record as 15.7%.
On to `c1ccc(-c2nnc(N3CCCC4(CCOC4)C3)s2)cc1` (stereo not given), for which the INHIBITION is on record as 56.5%.
In the case of `C=C(C)CN1CCN(Cc2nccn2C)C(C)C1` (stereo not given), the INHIBITION is 42.45%.
The figure for `Cc1cnc(N2CCN3C[C@H](OCc4ccccn4)C[C@H]3C2)nc1` is 42.3%; for `O=S1(=O)CCN(Cc2cccnc2)[C@H]2CCN(c3ncccn3)CC[C@H]21` it is 46.8%.
As to `Cc1cc(C)n(C2CN(C(=O)Cn3c(C)cc(=O)c4ccccc43)C2)n1`, the INHIBITION is on record as 29.1%.
`CCc1cc(N(C)Cc2ccnc(C)c2)n2nc(C)c(C)c2n1`: the INHIBITION came to 73.5%.
For the compound `O=C(N1CCOCC(O)C1)C1(c2ccc(Cl)cc2)CCC1` (stereo not given), the INHIBITION is given as 0.0996%.
Take `CSCC(=O)Nc1ncn(Cc2cccc(Br)c2)n1`: the INHIBITION was found to be 69.3%.
The result for `Cc1ccc(OCC(=O)NC2(C#N)CCSCC2)cc1C` reads 41.4%; that for `Cn1ncnc1CNc1ccccc1C(=O)NC(C)(C)C`, 1.2%.
The result for `COC(=O)c1cccc(C(=O)N2CCN(c3ccc(OC)cc3)CC2)n1` reads 5.51%.
For `Cn1ccnc1CN1CCN2C[C@H](Oc3cncnc3)C[C@H]2C1`, the INHIBITION is listed as -10.3%.
The figure for `Cc1ccccc1N1CC(C)N(C(=O)CCn2cccn2)CC1=O` (stereo not given) is 64.5%.
Regarding `CS(=O)(=O)c1cccc(C(N)c2ccc(F)c(F)c2)c1` (stereo not given), the INHIBITION came to -15%.
Take `Cn1nnc2cc(C(=O)NS(=O)(=O)c3ccc(F)cc3)ccc21`: the INHIBITION was determined as 17.1%.
As for `O=C(Cn1cc(Cl)cn1)N1CCCC(c2cc3ccccc3cn2)C1` (stereo not given), the INHIBITION is 24.4%.
`CCC(CC)c1nnc(NC(=O)N2CCCC(NC(C)=O)C2)s1` (stereo not given): the INHIBITION was determined as 52%.
The result for `CCn1nc(C)c(CNC(=O)NCC(C)(O)c2ccc(C)o2)c1C` (stereo not given) reads -8.5%; that for `O=c1oc(-c2cccs2)nn1CC(O)c1ccc2c(c1)CCC2` (stereo not given), 59.4%; that for `CS(=O)(=O)NCc1cc(=O)n2c(n1)CN(Cc1ccco1)CCC2`, 52.3%.
The result for `CCOc1ccc(CCCC(=O)N2CCC(c3nnn[nH]3)CC2)cc1C` reads 17.7%; that for `CN(CCS(=O)(=O)c1cc(Cl)ccc1Cl)CC(N)=O`, 10.6%; that for `CCN1CC[C@@]2(C(=O)N3CCOCC3)CCN(C(=O)C(C)C)CC[C@@H]12`, 14.9%.
The figure for `Cc1cc(C(=O)O)c2c(Br)cccc2n1` is 8.7%.
In the case of `CCc1nc(CN(C)C(=O)CSC)no1`, the INHIBITION is -4.96%.
Regarding `NC(=O)C1CN(C(=O)Nc2ccccc2Oc2ccccc2Cl)CCO1` (stereo not given), the INHIBITION worked out at -67.7%.
The figure for `CCn1c(C)nnc1SCCn1cc(-c2ncc[nH]2)nn1` is 7.1%; for `O=C(c1cscn1)N1CCC(Cc2cnc3[nH]ccc3c2)C1` (stereo not given) it is -14.1%.
The result for `CNC(=O)c1ccc(C2CN(CC(=O)N(C)C)CCO2)nc1` (stereo not given) reads -3.94%; that for `CCn1nc(C)c2ncnc(N(C)Cc3ccco3)c21`, 52.4%; that for `CNC(=O)c1cn[nH]c1C1(C)CCCN(Cc2ccccn2)C1` (stereo not given), 17.1%.
The figure for `CC(C#N)CN(C)Cc1nc2c(cnn2C)c(=O)[nH]1` (stereo not given) is 5.72%; for `Cc1ccc(O[C@@H]2C[C@H]3CN(c4ncc(F)cn4)CCN3C2)cc1` it is 79.2%.
For the compound `O=C(COc1cccc(F)c1)N1C[C@@H](O)[C@H](N2CCOCC2)C1`, the INHIBITION was 32.3%.
The figure for `CN(C)CCCC(=O)NC1CC(C)(C)Cc2nc(C(C)(C)C)ncc21` (stereo not given) is 22%.
The result for `Cc1nc(C)c2c(n1)CCN(Cc1ccco1)CC2` reads -53.2%; that for `CC1(C(=O)NC2CCCC2)CCCN(c2cnccn2)C1` (stereo not given), -4.51%.
For `CCN1CCN(C)C(=O)C12CCN(Cc1cccc(C)c1)CC2`, the INHIBITION was 39.5%.
`Cc1nc2ccccn2c1CN1C[C@@H](CN(C)C)[C@@H](CO)C1`: the INHIBITION is 45.3%.
The result for `CN1C(=O)[C@@H]2CC[C@H]1CN(C(=O)Nc1cccc3ccccc13)C2` reads -42.1%; that for `CCOCCN1CCN(CC2(O)CCCCC2)CC1`, 10.6%; that for `CC(C)n1ccnc1CN1CCCN(C(=O)c2cscn2)CC1`, 54.9%.
Turning to `Cc1cc(-n2c(C)cn(CN(C)Cc3ccccc3)c2=O)no1`, the INHIBITION is given as -5.64%.
The figure for `CCc1c(C)nc2ccccc2c1N1CCC(O)CC1` is 24.4%; for `Cn1ccc(C(=O)N2CCC(Cc3cnc4[nH]ccc4c3)C2)n1` (stereo not given) it is -77.5%; for `CNC(=O)c1cn[nH]c1C1CCN(Cc2sccc2C)C1` (stereo not given) it is -14.1%.
The result for `O=C([C@@H]1CSCN1)N1CCC2(CC1)CNCc1ccccc12` reads 27.5%; that for `CN(C)C1CC2(CCN(C(=O)NC3CC3)CC2)c2ccccc21` (stereo not given), 61.1%.
The figure for `Cc1ncsc1CN1C[C@@H]2COC[C@]2(C(=O)NCC2CC2)C1` is 39.2%; for `O=C(c1ccoc1)N1CCC(O)(C(F)(F)F)CC1` it is 30%; for `c1cnnc(N2CCCC2CNc2cnc3ccccc3n2)c1` (stereo not given) it is 7.08%.
As to `CN(C)CCN1CCO[C@H]2CN(C(=O)N(C)C)C[C@H]21`, the INHIBITION was 33.4%.
Take `CC(c1cccnc1)N(C)Cc1cc2cc3c(cc2[nH]c1=O)OCO3` (stereo not given): the INHIBITION worked out at 27.6%.
The figure for `CNCC(=O)N1CCCC1c1nc(C(C)C)no1` (stereo not given) is 6.33%; for `O=C(NCCCn1ccnc1)C1CCC(=O)N1Cc1cccs1` (stereo not given) it is 13.9%.
In the case of `COc1ncccc1NC(=O)NC(CCCO)c1ccccc1` (stereo not given), the INHIBITION was 25.4%.
The result for `Cc1nccn1[C@@H]1CC[C@@H](NC(=O)CCCn2cccn2)[C@H]1O` reads 4.13%; that for `CN(Cc1noc(C2CC2)n1)C1CCN(Cc2ncc[nH]2)C1` (stereo not given), 3.1%; that for `COc1ccc(NC(=O)c2ccco2)c(N2CCN(C(C)=O)CC2)n1`, 44%.
The figure for `CCN(CC1CCOC1)C(=O)c1ccccc1N1CCOCC1` (stereo not given) is 26.8%.
For `CCCc1nnc(NC(C)c2ccc3c(c2)OCCO3)o1` (stereo not given), the INHIBITION amounted to 53.9%.
The result for `Cc1cn2c(n1)CCC(NC(=O)c1cc(C3CC3)[nH]n1)C2` (stereo not given) reads -1.14%.
The result for `COc1nccnc1N1CCC2(CC1)C(=O)N(C)c1ccccc12` reads -55%.
As to `Cc1nc(CN(C)CC2CCCN(CCc3ccc(Cl)cc3)C2)n(C)n1` (stereo not given), the INHIBITION was 39.3%.
The figure for `CCn1nc(C)c(CN2CCC(c3ccc(C(=O)O)cc3)C2)c1C` (stereo not given) is 27.9%.
The result for `Cc1n[nH]c(C)c1Sc1ccccc1NC(=O)N1CCN(C)CC1` reads 61.2%; that for `CC(c1ccccc1)N(C)C(=O)CN1CCCc2cccc(F)c21` (stereo not given), 51.1%; that for `c1cnc(N2CCOCC3(C2)CN(c2nccs2)CCO3)nc1` (stereo not given), 44.8%.
Consider `Cc1ccc(-c2nc(CCNC(=O)NCC(C)(C)C(N)=O)co2)cc1`, for which the INHIBITION came to 27.6%.
The figure for `CCCNC(=O)CNc1ccc2c(c1)N(C(=O)OC(C)(C)C)CCC2` is 87.2%; for `CNC(=O)[C@@H]1CN(C(=O)CCOC)C[C@H]1c1ccnc(N2CCCC2)n1` it is -4.68%.
As for `Cc1nc2ccccc2nc1CN(C)CC1CCCN1c1cccnn1` (stereo not given), the INHIBITION is 10.2%.
The figure for `CCN(CC)C(=O)c1nnsc1-c1ccc(C)cc1` is 54.8%; for `Cc1nc(C2CN(Cc3ccc(F)cc3Br)CCO2)no1` (stereo not given) it is 11.8%; for `COCC1(Nc2nc(C)nc3c2cnn3C)CCCC1` it is 81.6%.
The result for `COc1ccc(C)cc1CN(C)CC(=O)NC1(C)CCS(=O)(=O)C1` (stereo not given) reads 29.7%; that for `COc1c[nH]c(C(=O)Nc2nc(C(C)(C)C)cs2)cc1=O`, 29.4%.
The figure for `Cc1nc(-c2cc(Cl)cc3c2OC(CN)C3)c[nH]1` (stereo not given) is 68.3%.
Regarding `CN(C)[C@@H]1CCN(C(=O)c2ccco2)[C@H]1Cc1cnn(C)c1`, the INHIBITION is on record as 33.4%.
The figure for `CN1CCC(N2CC[C@@H]3[C@@H](CCC(=O)N3CCC3=CCCCC3)C2)CC1` is 33.9%.
The figure for `Cc1c(NC(C)C(C)C)cccc1C(=O)NCc1nccn1C` (stereo not given) is 57.4%; for `O=C(O)CCCc1ccc2c(c1)CC(=O)N2` it is 24.2%; for `Cc1nc(C)n(C2CCCN(C(=O)CCn3ccnn3)C2)n1` (stereo not given) it is -10.3%.
The figure for `c1cc(CN2CC[C@@H]3CN(c4cnccn4)C[C@@H]3C2)ccn1` is 27.6%; for `CCN1CCN(CCNC(=O)c2ccn(-c3ccc(F)cc3)n2)CC1` it is 60.2%; for `Fc1ccc(N2CCOC(Cc3cccnc3)C2)cc1` (stereo not given) it is 7.52%.
`Cc1occc(=O)c1OCc1noc(C(=O)NC(C)C)n1`: the INHIBITION came out at 42.8%.
Regarding `CCC(C)NC(=O)c1cc(S(=O)(=O)N(C)C)c(C)s1` (stereo not given), the INHIBITION worked out at 19.5%.
Regarding `CC(C)C(=O)NCCCNC(=O)Nc1cc(-c2ccccc2)ns1`, the INHIBITION came out at -89.2%.
For `Cc1ccccc1-n1cc(-c2ccnc(N3CCCC(O)C3)n2)cn1` (stereo not given), the INHIBITION is reported as 3.06%.
The result for `COc1ccc(CN2CCn3c(CNS(C)(=O)=O)nnc3C2)cc1` reads 13.1%.
Take `Cc1ccc(-c2noc(CN3CCc4nn(C)c(=O)cc4C3)n2)cc1`: the INHIBITION is -11.4%.
In the case of `Cn1ccnc1CC1CCCN(Cc2noc(C3CC3)n2)C1` (stereo not given), the INHIBITION came to 9.14%.
As for `Cc1cnn(C2(C(=O)O)CCN(Cc3oc4ccccc4c3C)CC2)c1`, the INHIBITION is -0.613%.
`O=C(CS(=O)(=O)Cc1ccc(F)cc1)NC1CCCCNC1=O` (stereo not given): the INHIBITION is on record as -90.9%.
Consider `COCc1cncc2c1CCN(C(=O)c1ccc(C#N)cc1)C2`, for which the INHIBITION is reported as 5.89%.
As to `CCN(C)c1ncnc2c1CCN(Cc1ccncc1)CC2`, the INHIBITION is recorded as 38.3%.
The figure for `Cc1nn(-c2ccccc2)nc1C(=O)NCC(c1ccsc1)N(C)C` (stereo not given) is 57.2%; for `CCCC(=O)NC1CCCN(Cc2cccs2)C1` (stereo not given) it is 7.24%; for `Cc1ccc2c(c1)OC(C)CN2C(=O)CCc1cccnc1` (stereo not given) it is 43.4%.
The result for `CC(C)(C)CC(=O)NCC(=O)Nc1ccn(CCCn2ccnc2)n1` reads 23.1%; that for `CC(CN1CCOCC1)n1cncc1-c1cnn(Cc2ccccc2)c1` (stereo not given), -3.135%.
